Screening results: PubChem BioAssay, several laboratories
PG9 binder: small molecules binding HIV-1 gp120 antibody PG9. TR-FRET gp120-PG9 antibody binding. inhibition, % at 6.7 µM. hit rate 0.43% among 360,000. AID 624416; in the data active = inhibition above about 8.5%
rCAG binder: molecules binding r(CAG) RNA repeats; r(CAG) RNA repeat, TO-PRO-1 dye displacement fluorescence; inhibition, % at 3 µM; hit rate 1.3% among 370,000;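 active = inhibition above the plate cutoff, the mean of all test compounds on that plate plus 3 SD, cut at about 35% in these data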;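 also: higher means more dye released from RNA so lower well fluorescence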
DNMT1 block: inhibitors of human DNMT1 | P26358 | AID 588458 | DNMT1 molecular beacon, Hinp1I cleavage, fluorescence | hit rate 0.83% among 360,000 | inhibition (reported as % activation of signal), % at 10 µM; in the data active = inhibition above about 50%
LEDGF integ inh: blocks HIV-1 LEDGF/p75-dependent DNA integration; TR-FRET IN-LEDGF/p75 DNA integration, Eu/Cy5; inhibition, % at 3.7 µM; hit rate 0.64% among 370,000;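 active = inhibition above the screen-wide mean plus 3 SD, cut at about 13% in these data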;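 also: signal is the Cy5 over europium emission ratio at 671 and 618 nm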
UHRF1 binding: human UHRF1 methylated DNA binding inhibitors; Q96T88; UHRF1 binding to methylated oligo, TR-FRET; inhibition, % at 4.4 µM; hit rate 0.75% among 370,000; in the data active = inhibition above about 21%;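 also: UHRF1 SRA domain binding a hemimethylated CpG hairpin DNA probe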
Target sequence (Q96T88 whole entry, looked up, the tested form may be a part): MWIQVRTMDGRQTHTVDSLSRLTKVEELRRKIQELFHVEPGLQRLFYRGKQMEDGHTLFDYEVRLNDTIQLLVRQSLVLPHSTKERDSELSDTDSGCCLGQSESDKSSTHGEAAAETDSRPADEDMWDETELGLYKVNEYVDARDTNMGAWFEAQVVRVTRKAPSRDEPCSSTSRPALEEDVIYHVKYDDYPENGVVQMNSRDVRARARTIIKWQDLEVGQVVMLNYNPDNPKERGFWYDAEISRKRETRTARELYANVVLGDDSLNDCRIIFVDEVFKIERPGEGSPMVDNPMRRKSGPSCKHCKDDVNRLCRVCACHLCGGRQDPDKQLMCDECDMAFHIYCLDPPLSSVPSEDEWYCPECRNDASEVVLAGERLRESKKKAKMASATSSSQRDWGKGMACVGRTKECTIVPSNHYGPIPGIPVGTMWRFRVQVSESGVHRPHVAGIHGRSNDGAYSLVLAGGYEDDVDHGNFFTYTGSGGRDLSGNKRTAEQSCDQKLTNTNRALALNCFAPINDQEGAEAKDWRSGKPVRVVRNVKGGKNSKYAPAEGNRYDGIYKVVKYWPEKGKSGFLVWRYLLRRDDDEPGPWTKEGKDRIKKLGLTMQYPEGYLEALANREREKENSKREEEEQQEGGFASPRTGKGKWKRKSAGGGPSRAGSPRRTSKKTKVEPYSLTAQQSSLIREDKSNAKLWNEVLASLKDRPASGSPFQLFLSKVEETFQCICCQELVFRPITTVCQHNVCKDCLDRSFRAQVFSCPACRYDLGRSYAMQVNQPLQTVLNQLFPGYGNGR
MBD2 inh: inhibitors of human MBD2 binding to methylated oligonucleotide. Q9UBB5. TR-FRET. inhibition, % at 4.4 µM. hit rate 0.31% among 370,000. AID 686964; in the data active = inhibition above about 13%
Hits are given with their value; . = inactive; / = no result given. Compounds with a hit are over-represented: about 3.5% of the library has one in this group of screens.

SMILES	PG9 binder	rCAG binder	DNMT1 block	LEDGF integ inh	UHRF1 binding	MBD2 inh
O=C(NCCCN1CCOCC1)c1ccc2c(c1)N(Cc1c(F)cccc1Cl)C(=O)CS2	.	.	.	.	.	.
COc1ccc(C(=O)NC2CC2)cc1OC1CCN(Cc2ccc(F)cc2Cl)CC1	.	.	.	.	29.3	.
CC(C)CN1C(=O)[C@@]2(CC(=O)N(C)C2c2ccccc2)c2cc(-n3cc(CO)nn3)ccc21 (stereo not given in full)	/	.	/	.	.	.
Cc1ccc(OCC(=O)NNC(=O)c2cccnc2)cc1	.	.	.	.	27	.
C=CC[C@]12C[C@@]3(O[C@H](c4ccc(C(F)(F)F)cc4)N=C3C[C@H](c3ccc(OC)cc3)[C@H]1C)N(Cc1ccncc1)C2=O	.	.	/	.	.	.
CC1(C(=O)NS(=O)(=O)c2ccccc2C(F)(F)F)CCN1C(=O)COc1ccc(Cl)cc1 (stereo not given)	.	.	.	.	.	.
COC(=O)c1ccc(Cn2cnc3c(cnn3-c3ccc(Cl)cc3)c2=O)o1	.	.	.	.	32	.
COc1cc2c[n+](C)c3c4ccccc4ccc3c2cc1OC	.	.	.	.	.	65.9
CC(=O)N1N=C(c2ccccc2)CC1c1cccs1 (stereo not given)	.	.	.	.	.	.
CC1CCCN(C(=O)Cn2nnc(-c3ccc(F)cc3)n2)C1 (stereo not given)	.	.	.	.	.	.
CC1CCN(S(=O)(=O)c2ccc3c(c2)c(=O)c(C(=O)NCc2ccco2)cn3C)CC1	.	.	.	.	.	.
C#CCN(C[C@@H]1[C@@H](OC(=O)NCc2ccccc2)[C@@H](OC(=O)NCc2ccccc2)CN(C(=O)OC(C)C)N1C(=O)OC(C)C)S(=O)(=O)c1ccc(C)cc1	.	.	.	.	23	.
CN(Cc1ccc(Cl)c(Cl)c1)C(=O)C1CSC2(C)CCC(=O)N12 (stereo not given)	.	.	.	.	28	.
CN(c1cccc(NC(=O)c2ccc(C(C)(C)C)cc2)c1)S(C)(=O)=O	.	.	.	.	23	.
Cc1nc(Cl)c(C(=O)NC(C)(C)C)c(C)c1Cl	.	.	.	.	47	.
COc1cc(-c2nnc(COC(=O)c3cc(C)no3)o2)cc(OC)c1OC	.	.	.	.	.	.
CC1CCCCC1NC(=S)Nc1ccc(SC(F)F)cc1 (stereo not given)	.	.	.	.	38	.
Cc1cc(C)cc(C(=O)OCCN(C)C2CN(Cc3cn(Cc4cccc(F)c4)nn3)S(=O)(=O)C2)c1 (stereo not given)	/	.	/	.	.	.
FC(F)Sc1ccc(NC(=S)NC2CCCCC2)cc1	.	.	.	.	.	.
CCc1ccc(CN2CCC(C(=O)Nc3ccc(Oc4ccccc4)nc3)CC2)o1	.	.	.	.	43	.
CN(C)c1ccc(N=Nc2ccc(S(N)(=O)=O)cc2)cc1	.	.	.	.	.	.
CN(CC(=O)Nc1cccc(F)c1)C(=O)c1cn(-c2ccccc2)nc1-c1ccccc1	.	.	.	.	24.0	.
CC1(C#CC[N+]2(C)CCCCC2)CCC2C(O1)c1ccccc1OC2(C)C (stereo not given)	.	.	.	.	23.8	.
Cc1cccc(CC2CC(=O)N(CCc3ccc4c(c3)OCO4)C2=O)c1 (stereo not given)	.	.	.	.	39.7	.
CC(=O)Nc1cccc(-c2cc3c(c4c2ccn4C)C2CCC3O2)c1 (stereo not given)	.	.	.	.	.	.
SMILES	PG9 binder	rCAG binder	DNMT1 block	LEDGF integ inh	UHRF1 binding	MBD2 inh
COc1cc(NS(=O)(=O)c2cc(C(=O)NCCc3ccccn3)ccc2OC)cc(OC)c1	.	.	.	.	.	.
CC1=NOC(=O)/C1=C\c1ccc(-c2cccc(Cl)c2)o1	/	/	57	/	/	/
O=C(O)c1ccc(S(=O)(=O)/N=C2\C=C(Nc3ccccc3F)C(=O)c3ccccc32)cc1	.	.	74	60	.	.
Cc1cccc(NC(=O)C(=O)NNC(=O)c2ccc(C(C)(C)C)cc2)c1	.	.	.	.	.	.
Cc1cc(N)c2cc(NC(=O)/C=C/c3ccccc3Cl)ccc2n1	/	/	53	/	/	/
O=C(c1cc2cc(Br)ccc2oc1=O)N1CCN(c2ccccn2)CC1	.	.	.	.	.	.
